# From PubChem BioAssay AID1159580 (chemical genetic matrix, 2015)
# Among all 5,500 compounds or so, about 2,000 (36%) were called active. Not shown: some 18% with an inconclusive outcome. Some of the results follow. Values without a mark were called inactive. No stated cut-off is given here; in the data, active means normalized growth mostly below about 0.91 (no sharp cut-off); inconclusive means no clear call, values can overlap the other calls; inactive means mostly above about 0.92.
# Experiment: chemical genetic growth profiling, strain panel (AID 1159580);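 further: tested at 20 µM; growth read once vehicle control cultures reached saturation at 30 °C; 1 = growth at the plate median or of vehicle wells; lower values mean less growth of the strain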
# Conditions: S. cerevisiae deletion strains, growth OD
smiles,measurement,setting,value
COc1cc(C(=O)Oc2c(Cl)cc(Cl)cc2C=Nc2ccc([N+](=O)[O-])cc2C#N)cc(OC)c1OC,normalized growth,"locus YAR019C, strain CDC15, hits give low values",0.988
same,normalized growth,"locus YBL105C, strain PKC1, hits give low values",0.972
same,normalized growth,"locus YBR135W, strain CKS1, hits give low values",0.969
same,normalized growth,"locus YBR136W, strain MEC1, hits give low values",0.988
same,normalized growth,"locus YBR160W, strain CDC28, hits give low values",0.974
same,normalized growth,"locus YDL017W, strain CDC7, hits give low values",0.974
same,normalized growth,"locus YDL028C, strain MPS1, hits give low values",0.977
same,normalized growth,"locus YDL101C, strain DUN1, hits give low values",0.987
same,normalized growth,"locus YDL108W, strain KIN28, hits give low values",0.982
same,normalized growth,"locus YDL132W, strain cdc53, hits give low values",0.967
same,normalized growth,"locus YDL214C, strain PRR2, hits give low values",0.56 (active)
same,normalized growth,"locus YDR052C, strain DBF4, hits give low values",0.989
same,normalized growth,"locus YDR054C, strain cdc34, hits give low values",0.968
same,normalized growth,"locus YDR226W, strain ADK1, hits give low values",0.978
same,normalized growth,"locus YDR477W, strain SNF1, hits give low values",0.598 (active)
same,normalized growth,"locus YER123W, strain YCK3, hits give low values",0.352 (active)
same,normalized growth,"locus YER133W, strain GLC7, hits give low values",0.553 (active)
same,normalized growth,"locus YFL009W, strain cdc4, hits give low values",0.961
same,normalized growth,"locus YFL029C, strain CAK1, hits give low values",0.983
same,normalized growth,"locus YFR003C, strain YPI1, hits give low values",0.975
same,normalized growth,"locus YFR019W, strain FAB1, hits give low values",0.593 (active)
same,normalized growth,"locus YFR028C, strain CDC14, hits give low values",0.973
same,normalized growth,"locus YGR040W, strain KSS1, hits give low values",0.622 (active)
same,normalized growth,"locus YGR052W, strain FMP48, hits give low values",0.508 (active)
same,normalized growth,"locus YGR092W, strain DBF2, hits give low values",0.302 (active)
same,normalized growth,"locus YHR030C, strain SLT2, hits give low values",0.324 (active)
same,normalized growth,"locus YHR079C, strain IRE1, hits give low values",0.371 (active)
same,normalized growth,"locus YHR082C, strain KSP1, hits give low values",0.497 (active)
same,normalized growth,"locus YHR205W, strain SCH9, hits give low values",0.429 (active)
same,normalized growth,"locus YIL147C, strain SLN1, hits give low values",0.979
same,normalized growth,"locus YJL095W, strain BCK1, hits give low values",0.408 (active)
same,normalized growth,"locus YJL128C, strain PBS2, hits give low values",0.928
same,normalized growth,"locus YJL157C, strain FAR1, hits give low values",0.565 (active)
same,normalized growth,"locus YJR016C, strain ILV3, hits give low values",0.986
same,normalized growth,"locus YJR066W, strain TOR1 (second series), hits give low values",0.812
same,normalized growth,"locus YJR066W, strain TOR1, hits give low values",0.366 (active)
same,normalized growth,"locus YKL048C, strain ELM1, hits give low values",0.765 (active)
same,normalized growth,"locus YKL067W, strain YNK1, hits give low values",0.558 (active)
same,normalized growth,"locus YKL101W, strain HSL1, hits give low values",0.654 (active)
same,normalized growth,"locus YKL193C, strain SDS22, hits give low values",0.965
same,normalized growth,"locus YKL203C, strain TOR2, hits give low values",0.678 (active)
same,normalized growth,"locus YLR113W, strain HOG1, hits give low values",0.458 (active)
same,normalized growth,"locus YLR133W, strain CKI1, hits give low values",0.543 (active)
same,normalized growth,"locus YLR403W, strain SFP1, hits give low values",0.439 (active)
same,normalized growth,"locus YML070W, strain DAK1, hits give low values",0.544 (active)
same,normalized growth,"locus YMR001C, strain CDC5, hits give low values",0.98
same,normalized growth,"locus YMR205C, strain PFK2 (second series), hits give low values",0.59 (active)
same,normalized growth,"locus YMR277W, strain FCP1, hits give low values",0.97
same,normalized growth,"locus YNL006W, strain LST8, hits give low values",0.991
same,normalized growth,"locus YNL020C, strain ARK1, hits give low values",0.503 (active)
same,normalized growth,"locus YNL161W, strain CBK1, hits give low values",0.98
same,normalized growth,"locus YNL183C, strain NPR1, hits give low values",0.465 (active)
same,normalized growth,"locus YNL207W, strain RIO2, hits give low values",0.981
same,normalized growth,"locus YNL222W, strain SSU72, hits give low values",0.975
same,normalized growth,"locus YNL307C, strain MCK1 (second series), hits give low values",0.5 (active)
same,normalized growth,"locus YOL078W, strain AVO1, hits give low values",0.975
same,normalized growth,"locus YOL136C, strain PFK27, hits give low values",0.492 (active)
same,normalized growth,"locus YOR061W, strain CKA2, hits give low values",0.439 (active)
same,normalized growth,"locus YOR119C, strain RIO1, hits give low values",0.549 (active)
same,normalized growth,"locus YOR231W, strain MKK1, hits give low values",0.46 (active)
same,normalized growth,"locus YOR329C, strain SCD5, hits give low values",0.971
same,normalized growth,"locus YPL031C, strain PHO85, hits give low values",0.572 (active)
same,normalized growth,"locus YPL153C, strain RAD53, hits give low values",0.581 (active)
same,normalized growth,"locus YPL204W, strain HRR25, hits give low values",0.548 (active)
same,normalized growth,"locus YPL209C, strain IPL1, hits give low values",0.976
same,normalized growth,"locus YPL256C, strain CLN2, hits give low values",0.431 (active)
same,normalized growth,"locus YPR025C, strain CCL1, hits give low values",0.963
same,normalized growth,"locus YPR106W, strain ISR1, hits give low values",0.971
same,normalized growth,"locus YPR111W, strain DBF20, hits give low values",0.945
same,normalized growth,"strain NNK1, hits give low values",0.979
same,normalized growth,"strain TSCII, hits give low values",0.98
